PubChem BioAssay AID1159580 (chemical genetic matrix, 2015)
Where “and” joins values, the source holds several entries; their conditions need not be identical. Equal entries are not always repeated. About 2,000 (36%) of roughly 5,500 compounds were called active. Another 18% or so got no clear call; they are omitted. No stated cut-off is given here; in the data, active means normalized growth mostly below about 0.91 (no sharp cut-off); inconclusive means no clear call, values can overlap the other calls; inactive means mostly above about 0.92. The list shows a part of the results.

Test: chemical genetic growth profiling, strain panel (AID 1159580);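 further: tested at 20 µM; growth read once vehicle control cultures reached saturation at 30 °C; 1 = growth at the plate median or of vehicle wells; lower values mean less growth of the strain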
Settings: S. cerevisiae deletion strains, growth OD

Measured: normalized growth

C[C@@H]1CC[C@@]2(OC1)O[C@H]1CC3C4CC[C@H]5C[C@@H](O)CC[C@]5(C)C4CC[C@]3(C)[C@H]1[C@@H]2C (stereo not given in full)
inactive: locus YAL013W, strain DEP1, hits give low values 0.985 | locus YAL021C, strain ccr4, hits give low values 1.02 | locus YAL026C, strain drs2, hits give low values 1.01 | locus YAL030W, strain snc1, hits give low values 0.994 | locus YBL061C, strain skt5, hits give low values 1 | locus YBR009C, strain hhf1, hits give low values 0.99 | locus YBR021W, strain FUR4, hits give low values 1.11 | locus YBR023C, strain chs3, hits give low values 1 | locus YBR171W, strain sec66, hits give low values 0.994 | locus YBR229C, strain ROT2, hits give low values 0.988 | locus YBR231C, strain swc5, hits give low values 0.988 | locus YBR279W, strain paf1, hits give low values 0.996 | locus YCL011C, strain gbp2, hits give low values 0.994 | locus YCL016C, strain dcc1, hits give low values 0.998 | locus YCL029C, strain bik1, hits give low values 0.978 | locus YCL061C, strain MRC1, hits give low values 0.987 | locus YCL069W, strain vba3, hits give low values 1 | locus YCR088W, strain abp1, hits give low values 0.986 | locus YDL005C, strain med2, hits give low values 0.999 | locus YDL035C, strain GPR1, hits give low values 1.02 | locus YDL040C, strain nat1, hits give low values 0.998 | locus YDL074C, strain BRE1, hits give low values 1 | locus YDL101C, strain DUN1, hits give low values 0.983 | locus YDL134C, strain PPH21, hits give low values 0.972 | locus YDL185W, strain tfp1, hits give low values 0.954 | locus YDL192W, strain arf1, hits give low values 0.978 | locus YDR001C, strain nth1, hits give low values 0.997 | locus YDR069C, strain doa4, hits give low values 0.993 | locus YDR101C, strain arx1, hits give low values 1.01 | locus YDR137W, strain rgp1, hits give low values 1 | locus YDR159W, strain sac3, hits give low values 1 | locus YDR162C, strain NBP2, hits give low values 0.994 | locus YDR195W, strain ref2 0.989 | locus YDR297W, strain sur2, hits give low values 0.988 | locus YDR318W, strain mcm21, hits give low values 0.977 | locus YDR334W, strain swr1, hits give low values 0.993 | locus YDR335W, strain msn5, hits give low values 0.996 | locus YDR388W, hits give low values 0.981 | locus YDR392W, strain spt3, hits give low values 0.981 | locus YDR502C, strain sam2, hits give low values 0.992 | locus YEL003W, strain gim4, hits give low values 0.994 | locus YEL037C, strain rad23, hits give low values 0.989 | locus YEL061C, strain CIN8 (second series), hits give low values 0.992 | locus YER015W, strain faa2, hits give low values 0.996 | locus YER016W, strain bim1, hits give low values 0.998 | locus YER110C, hits give low values 0.969 | locus YER111C, strain swi4, hits give low values 0.994 | locus YER155C, strain BEM2 (second series), hits give low values 0.977 | locus YER155C, strain BEM2, hits give low values 0.999 | locus YER167W, strain BCK2, hits give low values 0.997 | locus YFR010W, strain ubp6, hits give low values 1 | locus YGL078C, strain dbp3, hits give low values 0.956 | locus YGL086W, strain mad1, hits give low values 0.993 | locus YGL167C, strain pmr1, hits give low values 0.999 | locus YGL173C, strain kem1, hits give low values 0.998 | locus YGL227W, strain vid30, hits give low values 0.987 | locus YGL240W, strain doc1, hits give low values 1.01 | locus YGL248W, strain PDE1, hits give low values 0.988 | locus YGL253W, strain hxk2, hits give low values 1 | locus YGR135W, strain pre9, hits give low values 0.941 | locus YGR252W, strain gcn5, hits give low values 1 | locus YHR013C, strain ard1, hits give low values 0.988 | locus YHR027C, strain rpn1, hits give low values 0.992 | locus YHR030C, strain SLT2, hits give low values 0.985 and 1 | locus YHR079C, strain IRE1 (second series), hits give low values 0.987 | locus YHR079C, strain IRE1, hits give low values 0.993 | locus YHR094C, strain hxt1, hits give low values 0.97 | locus YHR129C, strain ARP1, hits give low values 0.991 | locus YHR142W, strain chs7, hits give low values 1.03 | locus YHR200W, strain rpn10, hits give low values 0.997 | locus YIL066C, strain RNR3, hits give low values 1 | locus YIL073C, strain SPO22, hits give low values 0.892 | locus YIL125W, strain kgd1, hits give low values 0.979 | locus YIR030C, strain dcg1, hits give low values 0.977 | locus YJL092W, strain hpr5, hits give low values 0.99 | locus YJL095W, strain BCK1 (second series), hits give low values 0.989 | locus YJL095W, strain BCK1, hits give low values 0.979 and 0.99 | locus YJL115W, strain asf1, hits give low values 0.976 | locus YJL129C, strain trk1, hits give low values 0.977 | locus YJL134W, strain LCB3, hits give low values 0.993 | locus YJL154C, strain vps35, hits give low values 0.99 | locus YJL164C, strain tpk1, hits give low values 0.996 | locus YJL166W, strain qcr8, hits give low values 0.989 | locus YJL168C, strain set2, hits give low values 0.977 | locus YJL187C, strain SWE1 (second series), hits give low values 0.977
